Records with an inconclusive call do not appear. Unmarked numbers belong to inactive results. Calls come from the whole dose curve.
Assay: qHTS assay to identify small molecule agonists of the endoplasmic reticulum stress response signaling pathway - cell viability counter screen (AID 1159517); note: nearly all actives have a fitted effect of over 50% in size
Settings: ESRE-bla HeLa viability, CellTiter-Glo luminescence, 5 h; series mostly up to 61 µM; activity change, negative = cytotoxicity: at the top concentration
Source text: U.S. Tox21 Program National Center for Advancing Translational Sciences [NCATS] NIH Chemical Genomics Center [NCGC] U.S. Environmental Protection Agency [EPA] National Institutes of Environmental Health Sciences [NIEHS] National Toxicology Program [NTP] U.S. Food and Drug Administration [FDA] Tox21 Assay Overview: Endoplasmic Reticulum (ER) plays an important role in cellular signaling, protein folding/maturation, stress response, lipid biosynthesis, calcium storage and release etc. Under stress conditions, proteins in ER misfold or unfold, and leading to the expression of ER stress responsive genes. ER stress has been associated with a variety of pathophysiological conditions such as cancer, inflammation, neurodegenerative diseases, diabetes, ischemic heart disease etc. To identify the compounds that induce ER stress response, an ER stress reporter cell line, CellSensor ESRE-bla HeLa (Life Technologies, Carlsbad, CA) containing a beta-lactamase reporter gene under control of the Endoplasmic reticulum Stress Response Element (ESRE) was used to screen Tox21 10K compound library. The cytotoxicity of the Tox21 compound library against the ESRE-bla HeLa cell line was tested in parallel by measuring cell viability using the CellTiter-Glo assay in the same wells.
Tox21 Assay Protocol Summary: ESRE-bla HeLa cells were dispensed at 1,500 cells/6 uL of assay medium per well into black wall/clear-bottom 1536-well plates using a Multidrop Combi (ThermoFisher Scientific, Waltham, MA) dispenser. After the assay plates were incubated at 37 C and 5% CO2 for an overnight, 23 nL of compounds dissolved in DMSO, positive controls or DMSO only was transferred to the assay plate by a Pintool station (Kalypsys, San Diego, CA). The assay plates were incubated at 37 C and 5% CO2 for 5 hr. One uL of LiveBLAzer B/G FRET substrate (Life Technologies) was added using a FRD (Flying Reagent Dispenser, Aurora Discovery, San Diego, CA) and the plates were incubated at room temperature for 2 hr. Fluorescence intensity (405 nm excitation, 460 nm and 530 nm emissions) was measured using an Envision plate reader (PerkinElmer, Shelton, CT). For cytotoxicity, 4 ul/well of CellTiter-Glo reagent was added into the assay plates using an FRD. After 30 min incubation at room temperature, the luminescence intensity was measured using a ViewLux plate reader (PerkinElmer).
% is set by controls: 0 for no effect and ±100 for the full control effect.

Row | Compound | activity change, negative = cytotoxicity
1 | CCCCCc1cccc(=O)o1 | -17.6%
2 | CC(C)OC(=O)CCC(=O)OC(C)C | 7.71%
3 | OCCN1CCOCC1 | -1.97%
4 | O=C(CCCCC(=O)Nc1c(I)cc(I)c(C(=O)O)c1I)Nc1c(I)cc(I)c(C(=O)O)c1I | 2.91%
5 | CO[C@@]1(NC(=O)Cc2cccs2)C(=O)N2C(C(=O)O)=C(COC(N)=O)CS[C@@H]21 | 8.86%
6 | CCCC(=O)OCCC(C)CCC=C(C)C (stereo not given) | -7.21%
7 | CC1=C(C(=O)O)N2C(=O)[C@@H](NC(=O)[C@H](N)C3=CCC=CC3)[C@H]2SC1 | -22%
8 | CC1(C)Oc2ccc(C#N)cc2[C@@H](N2CCCC2=O)[C@@H]1O | -0.287%
9 | Cc1c(Cl)cccc1Cl | 6.62%
10 | CC(O)CC(C)O (stereo not given) | -5.18%
11 | CC(C)[C@H]1CC[C@H](C)C[C@@H]1O | -14.2% [at 78.8 µM]
12 | CC(C)OC(=O)OCOP(=O)(CO[C@H](C)Cn1cnc2c(N)ncnc21)OCOC(=O)OC(C)C | -2.09%
13 | CC1(C)CC(OC(=O)CCCCCCCCC(=O)OC2CC(C)(C)NC(C)(C)C2)CC(C)(C)N1 | -8.56% [at 28.5 µM]
14 | [O]=[Mo](=[O])=[O] | 2.77% [at 28.5 µM]
15 | O=NN(CCCl)C(=O)NC1CCCCC1 | 11.4%
16 | COc1cc(OC)nc(O[C@H](C(=O)O)C(OC)(c2ccccc2)c2ccccc2)n1 | 0.542%
17 | Cc1c(NC(=O)c2cccnc2)c(=O)n(-c2ccccc2)n1C | 4.72%
18 | C/C=C(\C)C(C)=O | 12.2%
19 | N#Cc1ccccc1O | -12.4%
20 | c1ccc2c(CC3=NCCN3)cccc2c1 | 8.81%

Row | Compound | activity change, negative = cytotoxicity
21 | CCc1occc(=O)c1O | 12.5%
22 | CCCC(=O)Nc1ccc(OCC(O)CNC(C)C)c(C(C)=O)c1 (stereo not given) | 15.9%
23 | CC(C)Nc1ccccc1 | -6.39%
24 | CC(C)C[C@@H]1[C@H](c2ccccc2)OC(=O)N1CCCN1CCCCCC1 | 0.532%
25 | CN(C)CCCO[C@@H]1[C@H]2OC(C)(C)O[C@H]2O[C@@H]1C(O)CO (stereo not given in full) | 17.4%
26 | CC(=O)C(C)O (stereo not given) | -12.7%
27 | CCC(C(=O)OCCN1CCOC(c2ccccc2)C1C)c1ccccc1 (stereo not given) | 0.729%
28 | COS(=O)(=O)O | 1.28%
29 | COC(=O)c1cc(Cl)cc(Cl)c1 | -1.43%
30 | Cc1c(C(=O)c2c[nH]n(C)c2=O)ccc(S(C)(=O)=O)c1C1=NOCC1 | 0.489% [at 28.5 µM]
31 | N[C@@H](Cc1ccc(O)cc1)C(=O)O | 2.71% [at 6.95 µM]
32 | OC[C@@H](O)C(O)[C@@H](O)CO (stereo not given in full) | -26.1% [at 78.8 µM]
33 | CC(C)CO | 2.19% [at 78.8 µM]
34 | O=C(O)CNC(=O)CNC(=O)CNC(=O)CSC(=O)c1ccccc1 | -5.17%
35 | O=S(=O)(O)c1ccc2c(N=Nc3ccc(S(=O)(=O)O)c4ccccc34)c(O)c(S(=O)(=O)O)cc2c1 | 0.511% [at 6.95 µM]
36 | CCC/C=C(\C=O)CC | 19.7%
37 | O=C1OCCO1 | 15.7% [at 78.8 µM]
38 | C=CCSSCCC | -11.8%
39 | O=C(O)CONC(=O)c1ccccc1 | 0.61%
40 | O=C1NC(c2ccccc2)(c2ccccc2)C(=O)N1COP(=O)(O)O | 9%

Source: PubChem BioAssay (Tox21)
